Screens (PubChem BioAssay)
Shown are actives, neighbours in structure and some others; about 3.6% of the full set was active somewhere.
aSyn yeast inh = inhibitors of alpha-synuclein toxicity in yeast; Yeast expressing alpha-synuclein, growth rescue, BacTiter-Glo, 24 h; Potency, µM (top dose mostly 46.1 µM), for inactives: at the top dose growth rescue (activation), usual class: activators; 370,000 compounds, 0.14% hits; also: % of control where 0% means no effect; nearly all actives have a fitted effect of over 65% in size
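Rescue of yeast growth: cells expressing toxic alpha-synuclein, induced in galactose at OD600 0.02, incubated with compound 24 h at 30 C. ATP luminescence quantified growth; inhibitors of toxicity appear as activators.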
ClpP mod = qHTS Assay for Activators of ClpP; ATP-dependent Clp protease proteolytic subunit (Bacillus subtilis (strain 168)), P80244; purified B. subtilis ClpP, FRET peptide cleavage, 20 min; Potency, µM (series often up to 57.5 µM), for the others: at the highest dose activity change, negative = active; 340,000 compounds, 1.9% hits; active = well fitted falling curve with a large enough effect; inconclusive = small, poorly fitted or top-dose-only effect; inactive = no such curve, though single readings can be large or run the other way; also: the source files actives as falling curves though it sought activators and does not explain the sign; nearly all actives have a fitted effect of over 65% in size
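Purified B. subtilis ClpP, 10 microg/mL final in Tris/HCl pH8 with KCl, BSA, glycerol and Tween-20, cleaved an Abz/nitrotyrosine-quenched decapeptide. Fluorescence (ex 320, em 430) was read at 0 and 20 min at room temperature. Delta was normalized to 5.8 microM ADEP and DMSO/no-enzyme controls.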
FUS yeast rescue = rescues growth of FUS-expressing yeast; S. cerevisiae FUS-expressing, growth rescue, OD600, 24 h; Potency, µM (highest dose often 76.6 µM), hits mostly activators; 390,000 compounds, 0.24% hits; AID 1347120;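 also: plate controls were DMSO vehicle for no effect and reference control for full effect; nearly all actives have a fitted effect of over 55% in size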
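Quantitative HTS measuring growth restoration of FUS-toxic yeast. Galactose-induced cells (OD 0.005) were exposed 24hr at 30C to compounds at several concentrations, then absorbance at 600 nm was recorded.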
MmCpn inh = M. maripaludis TRiC chaperonin inhibition. 330,000 compounds, 0.031% hits. purified Mm-Cpn ATPase, ADP Transcreener TR-FRET. Potency, µM (highest dose often 76.9 µM), without a hit: at the highest dose activity, negative = inhibition, usual class: inhibitors; also: % is scaled to controls: 0 for no effect and ±100 for the full control effect; nearly all actives have a fitted effect of over 80% in size
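Measured: ADP formation by purified Mm-CPN. Conditions: 25 nM protein, 10 uM ATP, Tris pH 7.4 with Mg2+, K+ and DTT, 37°C for 30 min. Detection: Transcreener HTRF after 30 min at room temperature.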
Abeta yeast res = compounds reversing amyloid beta toxicity in yeast. yeast expressing A-beta42, growth rescue, OD600, 48 h; response scale: 0% DMSO, 100% iron-clioquinol control. 410,000 compounds, 0.063% hits. Potency, µM (top dose mostly 46.1 µM), actives largely listed as activators; also: nearly all actives have a fitted effect of over 55% in size
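Yeast A-beta toxicity model in growth medium with pinned compounds, 48 h at 30 C; growth read as absorbance at 600 nm. Normalized to FeCl3/clioquinol equimolar mix (positive) and DMSO (negative).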
TDP-43 yeast inh = rescues yeast growth from TDP-43 toxicity | Potency, µM (titrated, usually from 46.1 µM), for inactives: at the top dose growth rescue (activation), actives largely listed as activators | TDP-43 expressing yeast growth rescue, BacTiter-Glo, 24 h | AID 652104 | 410,000 compounds, 1.8% hits; also: % of control where 0% means no effect; nearly all actives have a fitted effect of over 50% in size
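Yeast cells expressing TDP-43 under galactose induction are exposed to compounds for 24 hr at 30 deg C. BacTiter-Glo luminescence measures growth, so protective compounds score as activators.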
* = called active by the depositor; i = inactive; ? = inconclusive; . = no result given; [ ] = remark or other dose. Unless noted, calls follow the shape of the dose curve; as a rule, active = well fitted curve in the direction sought with a large enough effect; inconclusive = small, poorly fitted or top-dose-only effect, or another doubt; inactive = no such curve, though single readings can be large; an effect the other way counts as inactive or inconclusive. Potency is read from the fitted curve at half-maximal effect.

SMILES	aSyn yeast inh	ClpP mod	FUS yeast rescue	MmCpn inh	Abeta yeast res	TDP-43 yeast inh
Cc1ccc(NC(=O)Cc2cccs2)cc1Cl	1.8%	-2.5%	i	2.5%	i	20µM*
Cc1cc(C)nc(NC(=NCCc2c[nH]c3ccccc23)NC(=O)Nc2ccc(Cl)cc2)n1	-33.7%	-3.1%	.	3.0%	i	22.4µM*
COCCN(Cc1cccs1)S(=O)(=O)c1cc(-c2cc(C)no2)ccc1C	.	-0.9%	i	.	i	35.5µM*
COc1ccc(N2C(=O)CCC(C(=O)N3CCC(C(N)=O)CC3)C2c2ccc(F)cc2)cc1 (stereo not given)	-2.5%	0.2%	i	-0.3%	i	-17.1%
Cc1ccc(S(=O)(=O)N2C[C@H]3[C@H]4C(=O)N(Cc5ccccc5)C(=O)[C@H]4CC(=O)[C@H]3[C@@H]2c2ccccc2F)cc1	2.1%	-1.4%	17.8µM*	.	i	23.3%
CCCC(=O)N/C(N)=N/c1nc2ccccc2o1	-17.6%	0.0%	i	0.1%	i	12.6µM*
Cc1cccc(C(=O)N[C@@H]2CC[C@@]34CCCN3C(=O)CCC[C@H]4[C@H]2C)c1	.	.	i	.	.	.
CCOC(=O)Cc1nc(N2CCN(CCN)CC2)c2c(C)c(C(=O)OCC)sc2n1	.	.	i	.	.	.
S=c1[nH]c(-c2ccccc2)cn1/N=C/c1ccccc1Br	-18.7%	0.0%	i	-6.3%	?	?
COC(=O)c1c(C#N)c(N)nc2c1CCCC2	6.4%	28.2µM*	i	?	i	23.2%
Nc1ccc2c(c1)-c1ccccc1S(=O)(=O)N2	-6.9%	0.3%	28.2µM*	-5.8%	i	-15.1%
CCCCn1c(N)c(N(CC(C)C)C(=O)COC(=O)c2ccccc2NCCO)c(=O)[nH]c1=O	-8.4%	15.8µM*	i	1.8%	i	4.3%
O=C1CSc2ccc(C(=O)Nc3cccc(S(=O)(=O)Nc4ccc(Br)cc4)c3)cc2N1	-6.6%	0.7%	7.08µM*	-7.3%	i	-14.2%
COC(=O)CN1C(=O)CSc2ccc(S(=O)(=O)Nc3ccc(C(C)=O)cc3)cc21	.	-19.9%	i	.	i	19.3%
COc1ccc(CCNC(=O)c2ccc3nc(Cc4ccccc4)oc3c2)cc1OC	.	0.2%	i	.	i	18.3%
N#C/C(=C\c1cccs1)c1nc2ccccc2[nH]1	-3.5%	-1.8%	?	-2.3%	i	-10.6%
O=C(O)c1ccccc1C1=Nc2ccc(O)cc2Oc2cc(O)ccc21	5.8%	14.1µM*	.	0.7%	i	22.5%
Nc1ccc2nc(-c3ccc(-c4nc5ccc(N)cc5[nH]4)cc3)[nH]c2c1	8.6%	-5.4%	i	-17.0%	?	14.1µM*
COc1ccc([C@H]2CC(=O)C=C(c3ccc4cc[nH]c4c3)C2)cc1	-0.1%	0.1%	i	-28.2%	i	25.1µM*
CC(C)c1ccc(NS(=O)(=O)c2ccc3nc(-c4ccccc4)[nH]c3c2)cc1	.	0.4%	i	.	i	16.7%
COC(=O)c1ccc(Cn2c(C)c(C(=O)NCc3ccc([N+](=O)[O-])cc3)sc2=O)o1	-2.8%	0.4%	i	.	i	11.7%
CCOC(=O)C1CCN(C(=O)c2cn(CCOC)c(=O)c3c2c2ccccc2n3C)CC1	-0.7%	7.94µM*	i	-1.6%	i	-17.4%
Cc1ccc(-c2nc3cccnc3o2)cc1NC(=O)COc1ccc(Cl)cc1C	-2.8%	?	i	-13.9%	i	12.5%
C[C@H](CO)N1C[C@H](C)[C@@H](CN(C)C(=O)Nc2ccc(C(F)(F)F)cc2)Oc2c(NC(=O)NC3CCCCC3)cccc2C1=O	6.8%	0.0%	28.2µM*	-1.3%	i	-1.9%
CCOc1ccc2nc(NC3=NC(c4ccc(OC)cc4)CC(=O)N3)nc(C)c2c1 (stereo not given)	10.1%	31.6µM*	i	-1.6%	i	-13.2%
SMILES	aSyn yeast inh	ClpP mod	FUS yeast rescue	MmCpn inh	Abeta yeast res	TDP-43 yeast inh
Cc1ccc(C)c(N2CCN(C(=O)Cn3c(=O)c4cccn4c4ccc(F)cc43)CC2)c1	.	0.1%	i	.	i	-9.8%
CCCCn1c(N)c(N(CC(C)C)C(=O)CSCc2c(C)noc2C)c(=O)[nH]c1=O	-3.0%	28.2µM*	i	-3.9%	i	0.5%
Cc1sc2ncnc(N3CCN(S(=O)(=O)c4ccccc4)CC3)c2c1C	-3.2%	2.3%	.	1.3%	i	17.8µM*
COc1cc(/C=C(\C#N)C(=O)NC2CCCCC2C)ccc1OS(=O)(=O)c1ccc(C)cc1 (stereo not given)	-0.1%	-28.9%	i	0.1%	i	15.4%
COc1cc2c(cc1OC)-c1cc(Nc3ccccc3)nc(=O)n1CC2	10.9%	0.8%	i	0.7%	i	-11.9%
Cc1c(C(=O)NCCN(C)C)oc2c1-c1nn(Cc3ccccc3Cl)cc1CC2	.	?	i	.	i	3.5%
O=C1CCCCCN1Sc1ccccc1	-19.3%	-3.1%	i	0.2%	?	15.8µM*
Cn1cc(-c2nc3ccccc3[nH]2)c2ccccc21	-9.7%	28.2µM*	i	-4.4%	i	15.2%
CN(C(=O)COc1ncnc2ccccc12)C1CCCCC1	1.4%	22.4µM*	i	2.6%	i	-33.5%
COC(=O)c1c(SC)nc2ccccc2c1OCc1ccc(C)cc1C	.	-4.8%	i	.	i	17.8%
CCCCCCc1ccc(-c2ncc(N)cn2)cc1	-0.6%	31.6µM*	?	-0.8%	i	?
O=C(c1ccc(CS(=O)c2ccccc2Cl)o1)N1CCN(c2ccccc2F)CC1 (stereo not given)	.	-0.3%	i	.	i	12.6µM*
CCCCCCCCCC[n+]1cc(Br)cc(Br)c1	9.5%	-0.2%	.	.	.	.
CC(=O)Nc1cc(-c2ccc(F)cc2)cn2c(-c3ccc(F)c(Cl)c3)cnc12	-15.1%	-25.0%	i	.	i	20µM*
COc1ccc(N(C(=O)c2snc(C(N)=O)c2N)C(C(=O)NC2CCCC2)c2ccc3ncccc3c2)cc1 (stereo not given)	-5.0%	.	28.2µM*	-2.6%	i	-19.8%
Cc1cc(C)c(NS(=O)(=O)c2ccc(-c3coc(C)n3)cc2)c(C)c1	0.2%	0.3%	i	.	i	30.0%
CCOC(=O)CN1C(=O)S/C(=C/c2ccc(C)o2)C1=O	3.6%	0.5%	i	1.3%	i	12.6µM*
Fc1ccc(/C=C/c2nnc(-c3cccs3)o2)cc1	-0.5%	.	i	-0.8%	i	-3.3%
O=C1CS(=O)(=O)C2(C(=O)N(Cc3ccccc3Cl)c3ccccc32)N1c1ccc(F)cc1 (stereo not given)	14.7%	0.1%	i	.	i	?
COc1cc2nc(N3CCOCC3)nc(NC(C)C)c2cc1OC	?	3.5%	.	.	.	.
